# Measurements published in article PMC7862700, “An all-to-all approach to the identification of sequence-specific readers for epigenetic DNA modifications on cytosine”.
# Legend:
# Experiment in all cases: DAPPL (digital affinity profiling via proximity ligation, sequencing); 10 mM Tris-HCl pH 7.5, 50 mM NaCl, 1 mM DTT, 4% glycerol, room temperature, 30 min; GST-TFs on glutathione beads, 16-mer random dsDNA library, 0.1% formaldehyde crosslink after washing; high values mean tight binding
# Settings in all cases: protein: recombinant; tags: N-terminal GST; dsDNA, one strand shown
# [1] = target: T1, ERF (Homo sapiens, UniProt P50548 1-548)
# T1 sequence: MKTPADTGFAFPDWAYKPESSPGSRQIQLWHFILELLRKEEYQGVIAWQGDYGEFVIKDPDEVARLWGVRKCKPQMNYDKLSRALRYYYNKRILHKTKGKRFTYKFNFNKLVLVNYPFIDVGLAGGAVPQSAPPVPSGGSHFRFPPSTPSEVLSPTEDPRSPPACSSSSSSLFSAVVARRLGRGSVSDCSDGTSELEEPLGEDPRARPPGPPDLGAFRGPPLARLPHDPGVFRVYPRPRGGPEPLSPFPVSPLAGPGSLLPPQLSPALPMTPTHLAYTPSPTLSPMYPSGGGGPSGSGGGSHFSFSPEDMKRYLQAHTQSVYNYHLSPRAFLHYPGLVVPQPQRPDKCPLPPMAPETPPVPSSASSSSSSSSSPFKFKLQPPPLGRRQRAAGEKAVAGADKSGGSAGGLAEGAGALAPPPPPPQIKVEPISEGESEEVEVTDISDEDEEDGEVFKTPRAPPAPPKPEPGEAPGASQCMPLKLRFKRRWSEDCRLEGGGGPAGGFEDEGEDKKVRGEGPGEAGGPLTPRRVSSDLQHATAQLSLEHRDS
# Procedure, shortened: (§1)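 Binding signal is given per hexamer as its read frequency for a factor divided by its frequency in the tag-only sample. GST-fused human transcription factors were expressed in yeast, captured on glutathione beads, barcoded with DNA and pooled with that sample, then incubated with 200 nmole of a 16-mer random double-stranded DNA library in Tris/NaCl/DTT/glycerol buffer for 30 min at room temperature. The pools were then washed, crosslinked, proximity-ligated, amplified by PCR and sequenced on an Illumina NextSeq500.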
# [2] = target: T2, ETV3L (Homo sapiens, UniProt Q6ZN32 1-361)
# T2 sequence: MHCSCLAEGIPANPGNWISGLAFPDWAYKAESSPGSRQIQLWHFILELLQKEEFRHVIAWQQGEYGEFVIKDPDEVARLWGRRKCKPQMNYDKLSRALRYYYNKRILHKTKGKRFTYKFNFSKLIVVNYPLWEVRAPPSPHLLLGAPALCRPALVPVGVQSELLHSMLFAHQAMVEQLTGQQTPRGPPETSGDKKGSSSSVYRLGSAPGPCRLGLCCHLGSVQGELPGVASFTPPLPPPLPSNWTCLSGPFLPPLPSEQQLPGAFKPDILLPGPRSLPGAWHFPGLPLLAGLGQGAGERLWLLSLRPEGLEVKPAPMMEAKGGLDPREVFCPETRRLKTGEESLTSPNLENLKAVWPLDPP
# Procedure, shortened: as §1
# [3] = target: T3, ETS2 (Homo sapiens, UniProt P15036 1-469)
# T3 sequence: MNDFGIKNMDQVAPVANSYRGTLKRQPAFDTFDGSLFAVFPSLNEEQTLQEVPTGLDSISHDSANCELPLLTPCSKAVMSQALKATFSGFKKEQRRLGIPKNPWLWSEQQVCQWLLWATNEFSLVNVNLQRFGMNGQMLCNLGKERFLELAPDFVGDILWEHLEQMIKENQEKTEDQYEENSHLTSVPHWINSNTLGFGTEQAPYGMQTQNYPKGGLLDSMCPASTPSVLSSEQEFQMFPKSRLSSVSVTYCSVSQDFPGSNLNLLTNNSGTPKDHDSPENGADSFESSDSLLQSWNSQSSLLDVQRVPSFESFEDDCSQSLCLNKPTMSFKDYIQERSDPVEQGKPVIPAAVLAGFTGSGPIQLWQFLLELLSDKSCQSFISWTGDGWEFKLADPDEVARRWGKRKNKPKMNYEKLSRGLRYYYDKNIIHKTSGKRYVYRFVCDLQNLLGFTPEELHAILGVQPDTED
# Procedure, shortened: as §1
# [4] = target: T4, SPDEF (Homo sapiens, UniProt O95238 1-335)
# T4 sequence: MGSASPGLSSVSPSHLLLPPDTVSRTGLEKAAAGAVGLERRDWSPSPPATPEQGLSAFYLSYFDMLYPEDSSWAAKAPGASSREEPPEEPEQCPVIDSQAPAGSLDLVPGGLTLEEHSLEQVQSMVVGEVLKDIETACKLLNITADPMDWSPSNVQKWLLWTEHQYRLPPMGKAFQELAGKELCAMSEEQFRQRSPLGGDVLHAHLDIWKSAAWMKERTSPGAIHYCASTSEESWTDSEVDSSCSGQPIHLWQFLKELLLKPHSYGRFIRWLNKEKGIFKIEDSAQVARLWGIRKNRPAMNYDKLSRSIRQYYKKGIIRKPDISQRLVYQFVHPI
# Procedure, shortened: as §1
# [5] = target: T5, ETV7 (Homo sapiens, UniProt Q9Y603 1-341)
# T5 sequence: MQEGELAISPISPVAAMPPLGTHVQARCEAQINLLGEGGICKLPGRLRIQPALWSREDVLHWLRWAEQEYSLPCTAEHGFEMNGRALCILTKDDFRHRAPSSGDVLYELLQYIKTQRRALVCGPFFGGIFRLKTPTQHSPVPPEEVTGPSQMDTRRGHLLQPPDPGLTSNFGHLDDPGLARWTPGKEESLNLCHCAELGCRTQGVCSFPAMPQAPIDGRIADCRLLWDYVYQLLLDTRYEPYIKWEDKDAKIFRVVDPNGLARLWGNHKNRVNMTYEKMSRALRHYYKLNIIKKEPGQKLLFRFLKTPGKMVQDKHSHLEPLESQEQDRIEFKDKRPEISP
# Procedure, shortened: as §1
# [6] = target: T6, ELF5 (Homo sapiens, UniProt Q9UKW6-2 1-255)
# T6 sequence: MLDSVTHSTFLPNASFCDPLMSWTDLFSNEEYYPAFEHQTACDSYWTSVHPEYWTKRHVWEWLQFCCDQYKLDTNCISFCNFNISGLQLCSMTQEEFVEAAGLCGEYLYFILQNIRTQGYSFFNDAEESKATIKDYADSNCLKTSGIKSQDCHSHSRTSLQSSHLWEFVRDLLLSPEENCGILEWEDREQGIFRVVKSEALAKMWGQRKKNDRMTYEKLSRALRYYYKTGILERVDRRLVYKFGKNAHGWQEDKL
# Procedure, shortened: as §1
# [7] = target: T7, ETV3 (Homo sapiens, UniProt P41162-2 1-143)
# T7 sequence: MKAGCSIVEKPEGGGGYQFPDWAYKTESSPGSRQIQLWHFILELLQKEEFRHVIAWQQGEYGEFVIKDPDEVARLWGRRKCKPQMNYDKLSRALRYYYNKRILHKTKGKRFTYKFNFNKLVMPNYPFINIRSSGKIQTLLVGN
# Procedure, shortened: as §1
# [8] = target: ETV6 (Homo sapiens, UniProt P41212 1-452)
# Sequence of ETV6 (P41212 whole entry): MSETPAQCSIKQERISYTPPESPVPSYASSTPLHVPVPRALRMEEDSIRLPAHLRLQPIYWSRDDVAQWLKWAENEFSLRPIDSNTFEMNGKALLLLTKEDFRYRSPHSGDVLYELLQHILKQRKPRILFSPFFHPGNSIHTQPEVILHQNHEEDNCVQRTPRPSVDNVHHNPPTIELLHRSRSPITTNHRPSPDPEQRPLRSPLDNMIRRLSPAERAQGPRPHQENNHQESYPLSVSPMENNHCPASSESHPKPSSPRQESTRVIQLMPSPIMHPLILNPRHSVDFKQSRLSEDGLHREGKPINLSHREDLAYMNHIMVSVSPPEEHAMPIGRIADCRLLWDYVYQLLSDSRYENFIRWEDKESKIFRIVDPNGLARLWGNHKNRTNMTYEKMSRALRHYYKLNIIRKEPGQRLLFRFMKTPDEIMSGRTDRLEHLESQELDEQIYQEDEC
# Procedure, shortened: as §1
Sequence,binding signal [1],binding signal [2],binding signal [3],binding signal [4],binding signal [5],binding signal [6],binding signal [7],binding signal [8]
TGCTGA,"1.03 fold enrichment (6-mer frequency, TF over GST control)","1.05 fold enrichment (6-mer frequency, TF over GST control)","1.11 fold enrichment (6-mer frequency, TF over GST control)","1.11 fold enrichment (6-mer frequency, TF over GST control)","1.07 fold enrichment (6-mer frequency, TF over GST control)","1 fold enrichment (6-mer frequency, TF over GST control)","1.12 fold enrichment (6-mer frequency, TF over GST control)","1.01 fold enrichment (6-mer frequency, TF over GST control)"
TAACGG,"1.04 fold enrichment (6-mer frequency, TF over GST control)","1.04 fold enrichment (6-mer frequency, TF over GST control)","1.1 fold enrichment (6-mer frequency, TF over GST control)","1.1 fold enrichment (6-mer frequency, TF over GST control)","1.06 fold enrichment (6-mer frequency, TF over GST control)","1.07 fold enrichment (6-mer frequency, TF over GST control)","1.1 fold enrichment (6-mer frequency, TF over GST control)","1.14 fold enrichment (6-mer frequency, TF over GST control)"
CCCACC,"1.16 fold enrichment (6-mer frequency, TF over GST control)","1.05 fold enrichment (6-mer frequency, TF over GST control)","1.02 fold enrichment (6-mer frequency, TF over GST control)","1.12 fold enrichment (6-mer frequency, TF over GST control)","1.08 fold enrichment (6-mer frequency, TF over GST control)","1.15 fold enrichment (6-mer frequency, TF over GST control)","1.06 fold enrichment (6-mer frequency, TF over GST control)","1.12 fold enrichment (6-mer frequency, TF over GST control)"
GTACAT,"1.36 fold enrichment (6-mer frequency, TF over GST control)","1.32 fold enrichment (6-mer frequency, TF over GST control)","1.36 fold enrichment (6-mer frequency, TF over GST control)","2.06 fold enrichment (6-mer frequency, TF over GST control)","1.53 fold enrichment (6-mer frequency, TF over GST control)","1.3 fold enrichment (6-mer frequency, TF over GST control)","1.34 fold enrichment (6-mer frequency, TF over GST control)","1.4 fold enrichment (6-mer frequency, TF over GST control)"
GGTATA,"1.18 fold enrichment (6-mer frequency, TF over GST control)","1.12 fold enrichment (6-mer frequency, TF over GST control)","1.08 fold enrichment (6-mer frequency, TF over GST control)","1.12 fold enrichment (6-mer frequency, TF over GST control)","1.13 fold enrichment (6-mer frequency, TF over GST control)","1.09 fold enrichment (6-mer frequency, TF over GST control)","1.11 fold enrichment (6-mer frequency, TF over GST control)","1.03 fold enrichment (6-mer frequency, TF over GST control)"
AGTATC,"1.12 fold enrichment (6-mer frequency, TF over GST control)","1.09 fold enrichment (6-mer frequency, TF over GST control)","1.18 fold enrichment (6-mer frequency, TF over GST control)","1.14 fold enrichment (6-mer frequency, TF over GST control)","1.13 fold enrichment (6-mer frequency, TF over GST control)","1.23 fold enrichment (6-mer frequency, TF over GST control)","1.13 fold enrichment (6-mer frequency, TF over GST control)","1.19 fold enrichment (6-mer frequency, TF over GST control)"
TGTTTA,"1.22 fold enrichment (6-mer frequency, TF over GST control)","1.2 fold enrichment (6-mer frequency, TF over GST control)","1.13 fold enrichment (6-mer frequency, TF over GST control)","1.17 fold enrichment (6-mer frequency, TF over GST control)","1.3 fold enrichment (6-mer frequency, TF over GST control)","1.19 fold enrichment (6-mer frequency, TF over GST control)","1.12 fold enrichment (6-mer frequency, TF over GST control)","1.19 fold enrichment (6-mer frequency, TF over GST control)"
TCGATG,"1.08 fold enrichment (6-mer frequency, TF over GST control)","1.15 fold enrichment (6-mer frequency, TF over GST control)","1.03 fold enrichment (6-mer frequency, TF over GST control)","1.07 fold enrichment (6-mer frequency, TF over GST control)","1.17 fold enrichment (6-mer frequency, TF over GST control)","1.07 fold enrichment (6-mer frequency, TF over GST control)","1.1 fold enrichment (6-mer frequency, TF over GST control)","1.09 fold enrichment (6-mer frequency, TF over GST control)"
ACCATA,"1.15 fold enrichment (6-mer frequency, TF over GST control)","1.25 fold enrichment (6-mer frequency, TF over GST control)","1.17 fold enrichment (6-mer frequency, TF over GST control)","1.17 fold enrichment (6-mer frequency, TF over GST control)","1.11 fold enrichment (6-mer frequency, TF over GST control)","1.15 fold enrichment (6-mer frequency, TF over GST control)","1.19 fold enrichment (6-mer frequency, TF over GST control)","1.16 fold enrichment (6-mer frequency, TF over GST control)"
CCCCGA,"1.15 fold enrichment (6-mer frequency, TF over GST control)","1.23 fold enrichment (6-mer frequency, TF over GST control)","1.07 fold enrichment (6-mer frequency, TF over GST control)","1.05 fold enrichment (6-mer frequency, TF over GST control)","1.06 fold enrichment (6-mer frequency, TF over GST control)","1.13 fold enrichment (6-mer frequency, TF over GST control)","1.05 fold enrichment (6-mer frequency, TF over GST control)","1.11 fold enrichment (6-mer frequency, TF over GST control)"
TGGACA,"1.08 fold enrichment (6-mer frequency, TF over GST control)","1.06 fold enrichment (6-mer frequency, TF over GST control)","1.12 fold enrichment (6-mer frequency, TF over GST control)","1.04 fold enrichment (6-mer frequency, TF over GST control)","1.06 fold enrichment (6-mer frequency, TF over GST control)","1.02 fold enrichment (6-mer frequency, TF over GST control)","1.06 fold enrichment (6-mer frequency, TF over GST control)","1.09 fold enrichment (6-mer frequency, TF over GST control)"
CCTCGC,"1.31 fold enrichment (6-mer frequency, TF over GST control)","1.53 fold enrichment (6-mer frequency, TF over GST control)","1.41 fold enrichment (6-mer frequency, TF over GST control)","1.42 fold enrichment (6-mer frequency, TF over GST control)","1.48 fold enrichment (6-mer frequency, TF over GST control)","1.41 fold enrichment (6-mer frequency, TF over GST control)","1.45 fold enrichment (6-mer frequency, TF over GST control)","1.25 fold enrichment (6-mer frequency, TF over GST control)"
ATCGCT,"1.06 fold enrichment (6-mer frequency, TF over GST control)","1.05 fold enrichment (6-mer frequency, TF over GST control)","1.1 fold enrichment (6-mer frequency, TF over GST control)","1.04 fold enrichment (6-mer frequency, TF over GST control)","1.03 fold enrichment (6-mer frequency, TF over GST control)","1.05 fold enrichment (6-mer frequency, TF over GST control)","1.05 fold enrichment (6-mer frequency, TF over GST control)","1.04 fold enrichment (6-mer frequency, TF over GST control)"
CCATCA,"1.29 fold enrichment (6-mer frequency, TF over GST control)","1.19 fold enrichment (6-mer frequency, TF over GST control)","1.17 fold enrichment (6-mer frequency, TF over GST control)","1.12 fold enrichment (6-mer frequency, TF over GST control)","1.25 fold enrichment (6-mer frequency, TF over GST control)","1.12 fold enrichment (6-mer frequency, TF over GST control)","1.12 fold enrichment (6-mer frequency, TF over GST control)","1.05 fold enrichment (6-mer frequency, TF over GST control)"
CGCTTA,"1.31 fold enrichment (6-mer frequency, TF over GST control)","1.3 fold enrichment (6-mer frequency, TF over GST control)","1.25 fold enrichment (6-mer frequency, TF over GST control)","1.3 fold enrichment (6-mer frequency, TF over GST control)","1.31 fold enrichment (6-mer frequency, TF over GST control)","1.19 fold enrichment (6-mer frequency, TF over GST control)","1.34 fold enrichment (6-mer frequency, TF over GST control)","1.11 fold enrichment (6-mer frequency, TF over GST control)"
